# Experimental data from PMC11574364.
# Columns and labels:
# Experiment in all cases: protein domain microarray probed with biotinylated miRNA; Domain array: 20 mM Tris-HCl pH 7.4, 200 mM KCl, 0.2 mM EDTA, 0.05% NP40, 2 ug/ul heparin, overnight 4 C. ORF array: PBS pH 7.0 with RNase inhibitor, 100 ng RNA; high values mean tight binding
# Details in all cases: ssRNA
# NOVA2(3) = molecular target: T1, NOVA2(3) (Homo sapiens, UniProt Q9UNW9)
# T1 sequence: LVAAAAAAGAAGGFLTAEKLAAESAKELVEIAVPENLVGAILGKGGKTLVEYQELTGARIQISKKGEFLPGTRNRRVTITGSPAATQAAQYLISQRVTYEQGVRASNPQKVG
# RNPC3(2) = molecular target: T2, RNPC3(2) (Homo sapiens, UniProt Q96LT9)
# T2 sequence: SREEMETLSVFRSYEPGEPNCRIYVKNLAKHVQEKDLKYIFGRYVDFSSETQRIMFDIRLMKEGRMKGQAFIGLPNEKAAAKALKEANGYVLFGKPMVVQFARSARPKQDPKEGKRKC
# RBMXL1 = RBMXL1 (Homo sapiens, UniProt Q96E39)
# RBM38 = molecular target: T3, RBM38 (Homo sapiens, UniProt Q9H0Z9)
# T3 sequence: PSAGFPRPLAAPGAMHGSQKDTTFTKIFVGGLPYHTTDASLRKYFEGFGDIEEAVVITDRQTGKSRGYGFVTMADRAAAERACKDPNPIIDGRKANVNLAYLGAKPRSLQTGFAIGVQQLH
# IGF2BP2(3-4) = IGF2BP2(3-4) (Homo sapiens, UniProt Q9Y6M1)
# STAU1(2) = STAU1(2) (Homo sapiens, UniProt O95793)
# SETD1A = SETD1A (Homo sapiens, UniProt O15047)
# IGF2BP1(3-4) = IGF2BP1(3-4) (Homo sapiens, UniProt Q9NZI8)
# VIGILIN(6-10) = VIGILIN(6-10) (Homo sapiens, UniProt Q00341)
# RBM18 = molecular target: T4, RBM18 (Homo sapiens, UniProt Q96H35)
# T4 sequence: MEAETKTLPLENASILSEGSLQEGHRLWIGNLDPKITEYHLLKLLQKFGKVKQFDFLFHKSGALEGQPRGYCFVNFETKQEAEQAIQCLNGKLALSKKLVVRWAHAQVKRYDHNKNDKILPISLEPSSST
# VIGILIN(1-5) = VIGILIN(1-5) (Homo sapiens, UniProt Q00341)
# RBMX = RBMX (Homo sapiens, UniProt P38159)
# DUS2L = molecular target: T5, DUS2L (Homo sapiens, UniProt Q9NX74)
# T5 sequence: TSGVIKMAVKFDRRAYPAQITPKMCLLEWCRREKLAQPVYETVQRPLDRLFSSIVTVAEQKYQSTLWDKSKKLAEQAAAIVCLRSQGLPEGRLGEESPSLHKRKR
# NFAT90(2)/ILF3 = molecular target: T6, NFAT90(2)/ILF3 (Homo sapiens, UniProt Q12906)
# T6 sequence: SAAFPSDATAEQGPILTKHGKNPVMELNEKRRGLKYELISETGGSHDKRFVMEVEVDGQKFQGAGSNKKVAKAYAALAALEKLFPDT
# IGF2BP3(1-2) = IGF2BP3(1-2) (Homo sapiens, UniProt O00425)
# STAU2(1-2) = molecular target: T7, STAU2(1-2) (Homo sapiens, UniProt Q9NUL3)
# T7 chain: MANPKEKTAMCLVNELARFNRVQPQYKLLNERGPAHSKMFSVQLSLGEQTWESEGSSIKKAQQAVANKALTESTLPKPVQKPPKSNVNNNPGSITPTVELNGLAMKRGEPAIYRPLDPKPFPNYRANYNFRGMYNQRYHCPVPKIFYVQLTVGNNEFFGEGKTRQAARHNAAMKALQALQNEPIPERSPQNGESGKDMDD
# RBM24 = molecular target: T8, RBM24 (Homo sapiens, UniProt Q9BX46)
# T8 sequence: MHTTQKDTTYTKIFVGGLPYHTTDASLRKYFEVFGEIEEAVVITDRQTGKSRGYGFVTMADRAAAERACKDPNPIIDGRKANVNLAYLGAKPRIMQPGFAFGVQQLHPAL
# TNRC4(3) = TNRC4(3) (Homo sapiens, UniProt Q5SZQ8)
# YTHDF2 = molecular target: T9, YTHDF2 (Homo sapiens, UniProt Q9Y5A9)
# T9 sequence: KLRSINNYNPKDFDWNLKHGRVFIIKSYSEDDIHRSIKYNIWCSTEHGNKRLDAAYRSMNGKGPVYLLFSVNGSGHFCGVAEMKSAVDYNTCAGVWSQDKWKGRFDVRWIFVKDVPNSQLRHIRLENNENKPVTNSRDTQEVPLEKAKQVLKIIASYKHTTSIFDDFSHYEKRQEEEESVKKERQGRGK
# RBM44 = molecular target: T10, RBM44 (Homo sapiens, UniProt Q6ZP01)
# T10 sequence: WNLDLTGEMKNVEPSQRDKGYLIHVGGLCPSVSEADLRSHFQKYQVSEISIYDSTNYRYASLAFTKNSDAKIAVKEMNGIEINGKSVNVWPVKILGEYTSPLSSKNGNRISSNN
# TNRC4(3), sequence (Q5SZQ8 351-465): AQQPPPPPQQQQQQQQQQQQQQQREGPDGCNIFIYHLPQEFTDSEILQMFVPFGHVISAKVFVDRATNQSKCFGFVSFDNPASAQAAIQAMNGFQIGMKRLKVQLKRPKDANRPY
# IGF2BP1(3-4), sequence (Q9NZI8 388-577): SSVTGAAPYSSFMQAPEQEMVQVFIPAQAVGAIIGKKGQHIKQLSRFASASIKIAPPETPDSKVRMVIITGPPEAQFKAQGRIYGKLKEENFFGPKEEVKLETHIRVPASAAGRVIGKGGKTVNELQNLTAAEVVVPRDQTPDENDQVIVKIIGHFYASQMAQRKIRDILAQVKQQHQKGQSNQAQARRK
# RBMX, sequence (P38159 1-110): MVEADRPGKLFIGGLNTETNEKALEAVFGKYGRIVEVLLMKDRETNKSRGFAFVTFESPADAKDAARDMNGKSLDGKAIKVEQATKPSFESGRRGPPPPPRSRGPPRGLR
# RBMXL1, sequence (Q96E39 1-110): as the sequence (P38159 1-110) above, with A26T, M40I, S91R, R94H, L109F, R110G counted along it
# IGF2BP3(1-2), sequence (O00425 178-364): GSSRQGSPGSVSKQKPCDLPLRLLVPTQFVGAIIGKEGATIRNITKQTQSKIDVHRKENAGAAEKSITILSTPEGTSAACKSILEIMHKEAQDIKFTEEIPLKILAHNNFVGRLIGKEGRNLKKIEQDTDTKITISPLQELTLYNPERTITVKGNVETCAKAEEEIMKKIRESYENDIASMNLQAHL
# VIGILIN(1-5), sequence (Q00341 138-534): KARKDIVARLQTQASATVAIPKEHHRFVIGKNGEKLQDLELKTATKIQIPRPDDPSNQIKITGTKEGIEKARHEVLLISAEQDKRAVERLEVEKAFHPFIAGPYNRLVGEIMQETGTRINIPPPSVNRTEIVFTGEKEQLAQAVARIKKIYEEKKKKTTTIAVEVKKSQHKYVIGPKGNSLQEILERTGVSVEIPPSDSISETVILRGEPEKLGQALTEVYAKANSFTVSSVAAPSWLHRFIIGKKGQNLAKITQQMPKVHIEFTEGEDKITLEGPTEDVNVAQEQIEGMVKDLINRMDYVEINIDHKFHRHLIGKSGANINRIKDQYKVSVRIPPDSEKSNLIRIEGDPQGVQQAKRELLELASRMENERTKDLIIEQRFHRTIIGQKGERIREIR
# SETD1A, sequence (O15047 60-200): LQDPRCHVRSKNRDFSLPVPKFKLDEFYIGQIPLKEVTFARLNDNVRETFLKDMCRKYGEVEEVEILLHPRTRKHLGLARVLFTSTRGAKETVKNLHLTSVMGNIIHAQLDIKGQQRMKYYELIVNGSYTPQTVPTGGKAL
# IGF2BP2(3-4), sequence (Q9Y6M1 410-599): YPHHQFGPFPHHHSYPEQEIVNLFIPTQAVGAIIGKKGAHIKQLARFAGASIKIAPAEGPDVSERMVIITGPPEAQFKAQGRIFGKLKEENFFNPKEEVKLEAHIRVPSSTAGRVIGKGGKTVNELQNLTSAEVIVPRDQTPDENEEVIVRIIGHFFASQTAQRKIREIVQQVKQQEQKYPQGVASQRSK
# VIGILIN(6-10), sequence (Q00341 495-900): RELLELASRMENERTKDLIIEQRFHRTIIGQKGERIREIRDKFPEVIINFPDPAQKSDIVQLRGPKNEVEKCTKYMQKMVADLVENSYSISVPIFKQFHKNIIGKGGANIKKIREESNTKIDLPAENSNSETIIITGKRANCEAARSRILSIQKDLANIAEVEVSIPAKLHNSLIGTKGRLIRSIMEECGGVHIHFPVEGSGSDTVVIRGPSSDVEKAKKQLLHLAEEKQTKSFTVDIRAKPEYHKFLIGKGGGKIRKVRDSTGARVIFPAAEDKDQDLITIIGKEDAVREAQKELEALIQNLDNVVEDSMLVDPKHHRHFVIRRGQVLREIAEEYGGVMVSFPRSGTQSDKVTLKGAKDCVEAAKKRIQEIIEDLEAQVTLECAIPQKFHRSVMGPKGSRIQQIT
# STAU1(2), sequence (O95793 164-271): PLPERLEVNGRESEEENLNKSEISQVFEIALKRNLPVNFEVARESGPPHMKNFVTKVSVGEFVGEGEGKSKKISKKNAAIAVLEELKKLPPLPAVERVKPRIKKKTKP
Sequence,binding signal (NOVA2(3)) [fluorescence intensity],binding signal (RNPC3(2)) [fluorescence intensity],binding signal (RBMXL1) [fluorescence intensity],binding signal (RBM38) [fluorescence intensity],binding signal (IGF2BP2(3-4)) [fluorescence intensity],binding signal (STAU1(2)) [fluorescence intensity],binding signal (SETD1A) [fluorescence intensity],binding signal (IGF2BP1(3-4)) [fluorescence intensity],binding signal (VIGILIN(6-10)) [fluorescence intensity],binding signal (RBM18) [fluorescence intensity],binding signal (VIGILIN(1-5)) [fluorescence intensity],binding signal (RBMX) [fluorescence intensity],binding signal (DUS2L) [fluorescence intensity],binding signal (NFAT90(2)/ILF3) [fluorescence intensity],binding signal (IGF2BP3(1-2)) [fluorescence intensity],binding signal (STAU2(1-2)) [fluorescence intensity],binding signal (RBM24) [fluorescence intensity],binding signal (TNRC4(3)) [fluorescence intensity],binding signal (YTHDF2) [fluorescence intensity],binding signal (RBM44) [fluorescence intensity]
UGAGGUAGUAGGUUGUAUGGUU,144 ± 61.5,130 ± 69.7,805 ± 10.1,1540 ± 34.6,1720 ± 120,78.8 ± 6.29,99.9 ± 23.9,1615 ± 5.45,270 ± 12.9,291 ± 10.4,454 ± 17.2,571 ± 25,47.2 ± 5.46,27.3 ± 2.02,34.3 ± 8.59,74.1 ± 4.8,1340 ± 23.1,333 ± 23.4,72.2 ± 12.5,24.5 ± 2.6
UGAGGUAGUAGGUUGUAUAGUU,49.4 ± 3.28,32.3 ± 6.65,300 ± 36.4,631 ± 19.8,412 ± 46,–,36 ± 1.17,262 ± 8.37,26.1 ± 2.47,110 ± 9.81,86.5 ± 26.5,216 ± 27.7,–,–,21.2 ± 1.65,–,596 ± 24,69.3 ± 14.8,–,20.7 ± 0.276
UAGCUUAUCAGACUGAUGUUGA,63.2 ± 4.35,72.3 ± 78,96.9 ± 4.67,1790 ± 23.9,59.8 ± 2.54,–,23.2 ± 2.69,22 ± 1.81,–,72.6 ± 4.62,20.4 ± 2.57,71.4 ± 18,–,–,–,20.4 ± 2.26,1720 ± 109,25 ± 0.665,–,–
UGAGGUAGUAGGUUGUGUGGUU,271 ± 8.31,301 ± 43.8,981 ± 17.4,1950 ± 73.9,1420 ± 38.2,123 ± 31.3,213 ± 11.9,1118 ± 5.57,498 ± 6.91,312 ± 45.3,622 ± 17.6,721 ± 26,76.1 ± 2.55,45.6 ± 4.09,61.2 ± 7.31,148.7 ± 0.905,1780 ± 28.1,324 ± 34.8,90.3 ± 14.1,–
AGAGGUAGUAGGUUGCAUAGUU,1853 ± 17.2,168 ± 44.9,1390 ± 47.7,2315 ± 13.9,1780 ± 95.8,52.2 ± 5.35,95.585 ± 0.0212,955 ± 10.5,91.1 ± 6.12,316 ± 12.6,173 ± 11.1,963 ± 66.7,25.82 ± 0.0919,21.9 ± 1.63,44.2 ± 2.91,53.6 ± 0.792,1891 ± 18.8,191 ± 21.4,38.4 ± 3.27,–
CAGUGCAAUGAUGAAAGGGCAU,508 ± 29.8,138 ± 35.8,1000 ± 56.8,1690 ± 55.6,904 ± 85.6,23.7 ± 6.78,64.7 ± 9.41,436 ± 8.23,43.4 ± 1.94,248.1 ± 1.58,156 ± 8.85,686 ± 37.1,–,23 ± 0.905,43.1 ± 3.58,39.2 ± 1.2,1450 ± 56.8,85.6 ± 1,30.8 ± 0.523,21.2 ± 0.735
